# Screening data (PubChem BioAssay)
# Most compounds without a hit are left out; they make up all but 7.6% or so of the library.
# VP16 counter – inhibits Gal4-VP16 luciferase reporter, ROR gamma counter-screen | Potency, µM (doses to about 53.6 µM), for inactives: top-dose activity, negative = inhibition, actives largely listed as inhibitors | Drosophila S2 Gal4-VP16 UAS-luciferase, luminescence, 20 h | 3.5% of 310,000 active;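 note: Gal4-VP16 expression switched on by copper sulfate through the metallothionein promoter; potency is the fitted concentration of half-maximal effect; % is set by controls: 0 for no effect and ±100 for the full control effect; nearly all actives have a fitted effect of over 50% in size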
# ELG1 repair inh – ELG1-dependent DNA repair inhibition | 2.3% of 330,000 active | Potency, µM (doses to about 46.1 µM), without a hit: at the top dose activity change, negative = inhibition, usual class: inhibitors | AID 504467 | HEK293T ELG1-luciferase reporter, luminescence, 16 h; DNA damage induced by 5-fluorouridine; note: potency is the fitted concentration of half-maximal effect; % is set by controls: 0 for no effect and ±100 for the full control effect; nearly all actives have a fitted effect of over 55% in size
#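 HEK293T cells expressing luciferase-tagged ELG1 (2,000/well) received 5-Fluorouridine plus compound or DMSO for 16 hr at 37 °C. Luciferase was read by ONE-Glo luminescence after 30 min at room temperature.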
# BRCA1 expr act – increases BRCA1 expression. Potency, µM (top dose mostly 46.1 µM), for the others: at the top dose activation, hits mostly activators. AID 624202. MCF7-BRCA1-FFLuc reporter, luminescence, 48 h; response scale: scaled: vehicle 0%, 10 µM genistein 100%. 1.1% of 380,000 active; note: potency is the fitted concentration of half-maximal effect; nearly all actives have a fitted effect of over 80% in size
#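 MCF7 cells carrying a BRCA1-firefly luciferase reporter (2000 cells/well, phenol-red free MEM) were attached for 2 h at 37 °C, then given compounds for 48 h. Luminescence was read 15 min after luciferase reagent; activity normalized to genistein (10 microM) and DMSO.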
# p53 reactivation – restores transcriptional activity of mutant p53. Potency, µM (titrated, usually from 92.2 µM), for the others: at the top dose activity change, positive = activation, hits mostly activators. 0.063% of 320,000 active. H1299 p53-A138V BP100-luciferase reporter, luminescence, 24 h. AID 504706; note: potency is the fitted concentration of half-maximal effect; % of control where 0% means no effect; nearly all actives have a fitted effect of over 45% in size
#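 p53-null H1299 cells stably carrying temperature-sensitive p53-A138V and a BP100-luciferase reporter were pinned with compounds (4-point, 1:5 series) and held 24 hrs at 37 deg C. Luminescence was read 10 min after detection reagent.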
# RORg inh – inhibitors of mouse ROR gamma transcriptional activity; Drosophila S2 Gal4-RORgamma UAS-luciferase reporter, 20 h; Potency, µM (highest dose often 53.6 µM), for inactives: at the highest dose activity change, negative = inhibition, actives largely listed as inhibitors; 5.4% of 310,000 active; AID 2551; note: potency is the fitted concentration of half-maximal effect; % is set by controls: 0 for no effect and ±100 for the full control effect; nearly all actives have a fitted effect of over 60% in size
# Target sequence (P51450 whole entry, looked up, the tested form may be a part): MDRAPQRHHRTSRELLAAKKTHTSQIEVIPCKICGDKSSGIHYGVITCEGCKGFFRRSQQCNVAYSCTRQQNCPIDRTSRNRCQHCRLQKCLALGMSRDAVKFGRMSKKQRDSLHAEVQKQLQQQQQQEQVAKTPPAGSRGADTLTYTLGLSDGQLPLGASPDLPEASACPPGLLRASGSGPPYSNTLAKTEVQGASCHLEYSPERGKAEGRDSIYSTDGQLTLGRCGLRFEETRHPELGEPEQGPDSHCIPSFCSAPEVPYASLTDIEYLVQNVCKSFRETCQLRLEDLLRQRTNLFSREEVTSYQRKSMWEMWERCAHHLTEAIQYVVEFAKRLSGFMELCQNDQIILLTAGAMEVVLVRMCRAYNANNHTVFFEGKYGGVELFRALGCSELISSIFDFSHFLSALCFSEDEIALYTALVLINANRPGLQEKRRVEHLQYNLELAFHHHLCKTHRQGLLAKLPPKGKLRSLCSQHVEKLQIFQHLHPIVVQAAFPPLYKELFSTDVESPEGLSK
#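 Stable Schneider cell line, Gal4 DNA-binding domain fused to ROR gamma, UAS-luciferase. Cmpd 1 hr RT → CuSO4 700 uM final → 20 hr RT → luciferase reagent 10 min → luminescence.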
# Giardia kill – kills Giardia lamblia; 0.15% of 340,000 active; activity change, % at 7.66 µM, hits read low; Giardia lamblia trophozoite viability; in the data active = activity change below about -80%; inconclusive = between about -30% and that limit;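 note: parasites exposed to compound for two days anaerobically before the ATP read; % is set by controls: 0 for no effect and ±100 for the full control effect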
#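 ATP-content bioluminescence gauges trophozoite survival. Cells (100/well) receive compound and incubate anaerobically for 48 hrs at 37 deg C; detection reagent follows for 15-30 min at room temperature.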
# Numbers without * were called inactive; ? = inconclusive; · = not tested or not shown; [ ] = dose if it differs, or a comment. Unless noted, calls come from the whole dose curve; as a rule, active = well fitted curve in the direction sought with a large enough effect; inconclusive = small, poorly fitted or top-dose-only effect, or another doubt; inactive = no such curve, though single readings can be large; an effect the other way counts as inactive or inconclusive.
SMILES,VP16 counter,ELG1 repair inh,BRCA1 expr act,p53 reactivation,RORg inh,Giardia kill
COc1ccc(CN2CCC(=O)N([C@H](CO)CC(C)C)CC2)cc1OC,4%,17%,29%,11%,13%,-17
O=S(=O)(c1ccc(Cl)cc1)N1CCN(Cc2ccc(O)c3ncccc23)CC1,2.8µM*,?,-85%,11%,1µM*,5
C=CCN1C(=O)/C(=C/C(=O)OC)S/C1=N\NC(=O)c1ccccc1,18µM*,?,-41%,-9%,7.9µM*,1
CC(Oc1ccc(Cl)cc1Cl)C(=O)NN=C1CCN(C)CC1 (centres undefined),10µM*,-9%,4%,0%,7.1µM*,14
Cc1nn(Cc2ccccc2Cl)c(C)c1C(=O)NC1=NCCS1,-1%,-25%,7%,-1%,10µM*,19
COCCn1c(C)cc(C(=O)COC(=O)c2cc3c(s2)CCC3)c1C,23%,?,-5%,7%,-2%,-2
O=C(N/N=C/C=C\c1ccccc1[N+](=O)[O-])c1cccs1,?,?,40%,?,14µM*,26
CC(Oc1ccc(Br)cc1)C(=O)Nc1nc(-c2ccccn2)cs1 (centres undefined),3.2µM*,?,-89%,?,2.5µM*,-4
FC(F)(F)c1cc(Sc2ccccc2)nc(-c2ccccn2)n1,?,18%,0%,1%,11µM*,-9
C#CCN1C=CC(=O)[C@@H](OC(=O)Nc2ccc(Br)cc2)[C@H]1c1ccccc1Br,·,·,-37%,·,·,?
Cc1ccc(C(=O)Nc2nc3ccc(S(C)(=O)=O)cc3s2)cc1C,0%,0%,-6%,14%,-1%,-4
O=C(CCc1nc2sc3c(c2c(=O)[nH]1)CCCC3)Nc1ccccc1Cl,·,29%,-23%,6%,·,27
CCC(C)NCC(=O)Nc1cc(S(=O)(=O)N(CC)c2ccccc2)ccc1Cl (centres undefined),-10%,-12%,-43%,11%,?,2
C#CCN(C[C@H]1[C@H](OC(=O)NCc2ccc(OC)c(OC)c2)[C@H](OC(=O)NCc2ccc(OC)c(OC)c2)C[C@@H](C(=O)OC)[C@H]1C(=O)OC)S(=O)(=O)c1ccc(C)cc1,·,·,-6%,·,·,·
CC(C)Cn1c(N)c(C(=O)COC(=O)c2cc(-c3ccco3)nc3ccccc23)c(=O)n(C)c1=O,15%,?,-32%,10%,-14%,?
COc1ccc(N=c2scc(-c3ccc(OC)cc3)n2CCO)cc1,-78%,-18%,-24%,14%,?,1
COCCN(C(=O)CCC(=O)Nc1cc(C)on1)C(C(=O)NC1CCCC1)c1ccccc1C (centres undefined),7%,6%,1%,-4%,3%,5
CC(C)(C)C1CCc2sc(-c3nnc(CCl)o3)cc2C1 (centres undefined),-3%,?,18%,3%,-17%,8
COc1ccc(-c2nc3c(C)cc(Br)cn3c2Cc2ccc(C)cc2)cc1OC,·,·,-19%,·,·,·
NNC(=O)c1cc(Cl)ccc1Cl,-87%,-14%,-29%,4%,11µM*,7
COc1ccc(S(=O)(=O)N2CCOCC2)cc1NC(=O)CN(C)Cc1c(F)cccc1Cl,3%,21µM*,-56%,-5%,30%,-11
Cc1ccccc1NS(=O)(=O)c1cc2c(cc1C)N(C)CCO2,9%,2%,-18%,·,14%,-20
NC(=O)c1ccc[n+](Cc2ccc(-c3ccccc3)cc2)c1,-2%,2%,-19%,-4%,-1%,2
O=C1C=C(NCCO)C(=O)c2cnccc21,6.3µM*,·,·,·,3.5µM*,·
CSc1nc2ccc(Nc3nc(N4CCOCC4)nc(N4CCOCC4)n3)cc2s1,·,5.2µM*,-23%,-19%,?,7
SMILES,VP16 counter,ELG1 repair inh,BRCA1 expr act,p53 reactivation,RORg inh,Giardia kill
COc1ccc(S(=O)(=O)c2cnc3ccc(OC)cc3c2N2CCC3(CC2)OCCO3)cc1,?,23µM*,-34%,-8%,13%,-4
Cc1nn(C(=O)c2cccc(F)c2)c(C)c1S(=O)(=O)N1CCCCCC1,·,·,2%,·,·,·
COc1cc(OC)cc(C(=O)NC(C(=O)Nc2ccc3c(c2)CCC3)C(C)C)c1 (centres undefined),·,7.3µM*,-19%,-14%,·,-20
Cc1cc(C)c2ccc(N)nc2c1O,·,?,-91%,5%,6%[0.365 µM],-4
CCOc1ccc(NC(=O)CSc2nc3nc4c(cc3c(=O)n2CC)COC(C)(C)C4)cc1,-6%,?,-28%,-4%,3%,17
Clc1ccc(C[n+]2cc(-c3ccccc3)n3c2CCCCC3)c(Cl)c1,13µM*,?,-56%,-9%,?,5
C=C(/C=C/c1ccc(N(C)C)cc1)c1nc2ccccc2s1,·,·,-23%,·,·,·
O=c1c(Cl)c(Nc2cccc(Cl)c2)cnn1-c1nc2ccccc2s1,-24%,?,14µM*,?,?,-2
O=[N+]([O-])c1cccnc1N1CCC(c2cc(-c3ccc(Cl)cc3Cl)n[nH]2)CC1,?,?,-83%,8%,13%,-21
Fc1cccc(-n2cc(-c3ccccc3)c3c(=S)nc[nH]c32)c1,0.63µM*,?,-21%,10%,2.5µM*,-7
Nc1nnc(-c2cccc([N+](=O)[O-])c2)s1,22%,4%,5%,9%,-2%,-5
O=C(/C=C/c1ccco1)Oc1cccc2cccnc12,4.5µM*,?,-31%,3%,1.4µM*,-5
C=CCNC(=S)Nc1sc2c(c1C(N)=O)CCCC2,?,?,0%,3%,11µM*,9
CC(=O)c1ccc(N2CCN(C(=O)C3CCN(S(=O)(=O)Cc4ccccc4)CC3)CC2)cc1,-22%,18µM*,-13%,?,35%,7
O=C1CC[C@@H](CN(Cc2ccccn2)Cc2nc(Cc3ccccc3)no2)N1,5%,0%,-1%,7%,-1%,-9
CC(C)Nc1nc(-c2cccnc2)nc(-c2ccccc2)c1C#N,0%,?,-27%,2%,1%,2
CC(=NO)c1ccc2c(c1)Cc1cc([N+](=O)[O-])ccc1-2,·,·,5.6µM*,·,·,?
CCCN1C(=O)c2ccc(C(=O)Nc3nccs3)cc2C1=O,?,29%,-1%,8%,10µM*,-15
Cn1c(=O)c2c(nc(NCc3cccnc3)n2Cc2ccc(Cl)cc2)n(C)c1=O,0%,21µM*,-40%,-1%,22%,4
CC1CCc2c(sc(NC(=O)CN3CCN(C(=O)c4ccco4)CC3)c2C#N)C1 (centres undefined),2%,16µM*,-25%,-3%,?,-9
CCc1cc(-c2ccc3c(c2)COc2c4ccccc4nn2-3)on1,·,·,30%,·,·,-6
